# Screening results as filed in PubChem BioAssay.
# Shown are actives, neighbours in structure and some others; about 13% of the full set was active somewhere.
# HCV inh – inhibitors of hepatitis C virus infection. Huh7.5.1 HCVcc-Cre infection, luciferase reporter, 44 h. Potency, µM (titrated, usually from 41.8 µM), for the others: at the highest dose activity change, negative = inhibition, usual class: inhibitors. 340,000 tested, 3.4% active; active = well fitted inhibition curve with a large enough effect; inconclusive = small, poorly fitted or top-dose-only effect, or another doubt; inactive = no such curve, though single readings can be large or run the other way; also: potency is read from the fitted curve at half-maximal effect; % is scaled to controls: 0 for no effect and ±100 for the full control effect
#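 Luciferase read-out (15 sec integration) after a 15 min room-temperature substrate step quantifies HCVcc-Cre infection. Cells, 1,000 per well, had compound added 4 h post-plating, then virus at ~0.5 moi, and were cultured 44 h.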
# Lassa entry inh – inhibitors of Lassa virus binding or cell entry; Lassa virus pseudotype entry inhibition, cell reporter; Potency, µM (series often up to 37.9 µM), without a hit: at the top dose activity change, negative = inhibition, usual class: inhibitors; 300,000 tested, 1.2% active; calls by dose curve; tested in HEK293 cells; also: potency is read from the fitted curve at half-maximal effect; % is scaled to controls: 0 for no effect and ±100 for the full control effect; nearly all actives have a fitted effect of over 50% in size
# FMDV antiviral – blocks foot and mouth disease virus; FMDV antiviral cell-based qHTS; Potency, µM (titrated, usually from 57.9 µM), without a hit: top-dose activity change, negative = inhibition, most hits filed as inhibitors; 410,000 tested, 1.2% active; calls by dose curve; tested in HEK293T cells; also: read-out not given here; potency is read from the fitted curve at half-maximal effect; % is scaled to controls: 0 for no effect and ±100 for the full control effect; nearly all actives have a fitted effect of over 45% in size
# Shiga inhibitor – blocks Shiga toxin action in Vero cells | Vero cells, Shiga toxin protein synthesis inhibition reporter | inhibition, % at 38.7 µM | 290,000 tested, 9.2% active | AID 2315; in the data active = inhibition mostly above about 28%, no sharp cut-off; inactive = mostly below about 43%; also: 0% is about no effect
# CHX counter – affects cycloheximide protein synthesis inhibition readout, counter-screen; cell reporter, cycloheximide protein synthesis inhibition counterscreen; max response, %; 300,000 tested, 12% active; in the data active = max response mostly above about 13%, no sharp cut-off; inactive = mostly below about 14%; also: read at 38.3 µM for the half of the compounds with a filed dose; 0% is about no effect
# MARV entry inh – blocks Marburg virus binding to or entry into cells; Marburg virus pseudotyped entry inhibition, cell reporter; Potency, µM (doses to about 37.8 µM), for the others: at the top dose activity change, negative = inhibition, hits mostly inhibitors; 300,000 tested, 1.8% active; AID 540276; calls by dose curve; tested in HEK293 cells; also: potency is read from the fitted curve at half-maximal effect; % is scaled to controls: 0 for no effect and ±100 for the full control effect
# The depositor's hits bear a star; ? = inconclusive; . = no result given; [ ] = dose if it differs, or a comment.
SMILES,HCV inh,Lassa entry inh,FMDV antiviral,Shiga inhibitor,CHX counter,MARV entry inh
Cc1ccccc1-c1nnc(CS(=O)(=O)c2ccccc2)o1,1%,-30%,-3%,61*,43*,?
COC(=O)c1cc2nc(-c3ccc(OC)c(OC)c3)cc(C(F)(F)F)n2n1,-10%,4%,-24%,-6,-3,-3%
O=C(COC(=O)C1=COCCO1)Nc1ccccc1,32%,?,20%,64*,52*,?
CCOC(=O)N1CCC(N2C(=O)c3ccccc3C2Nc2ccc3c(c2)OCCO3)CC1 (centres undefined),1%,.,2%,128*,161*,.
Cc1cccc(C(=O)OCc2cnc(Cl)s2)c1,11%,13%,22%,12,11*,-2%
N#Cc1cc2sc3nnc(-c4ccncc4)n3c2cc1C#N,?,-24%,0%,-11,-1,?
COc1ccc(OC)c(NC(=O)CSC2=Nc3ccccc3C3=NC(CCC(=O)NCc4ccccc4)C(=O)N23)c1 (centres undefined),.,17%[46.1 µM],-7%,.,.,.
COc1ccc(-c2noc(-c3cc(Cl)ccc3Cl)n2)cc1OC,4%,.,.,-9,-3,-6%
Cc1ccc(S(=O)(=O)O/N=C2\CCCc3ccccc32)cc1,15%,-5%,-4%,-5,-5,-9%
NNC(=O)C(=O)Nc1ccc(O)cc1,13%,.,-12%,71,23*,.
Cc1cccc(C)c1NC(=O)Nc1nc(C(N)c2ccccc2Cl)cs1 (centres undefined),.,.,-19%,.,.,.
O=C(CSc1ncccc1C(=O)Oc1ccccc1Cl)Nc1ccccc1Cl,.,?,28%,64*,20,.
CCOC(=O)C1=C(CN2CCN(c3ccc(Cl)cc3)CC2)NC(=O)NC1c1ccc(OC)cc1 (centres undefined),.,-29%[46.1 µM],?,.,.,.
CCn1c(C)cc(O)c(C(=O)Nc2cccc(Cl)c2)c1=O,12%,.,-9%,6,-7,.
COC(=O)c1sc2ccccc2c1-n1cccc1C(=O)C(=O)Nc1ccc(C)cc1,?,-3%,-19%,26,5,7%
CC(C)(C)OC(=O)N[C@H]1C=C[C@H](OC(=O)CC(=O)OCC(F)(F)F)C1,14%,.,-5%,.,.,.
CCOC(=O)c1cc(C#N)c(N2CCCNCC2)nc1C(F)(F)F,16µM*,.,-9%,-3,-4,.
O=C(CNC(=O)c1ccccc1F)Nc1ccc2c(c1)OCO2,-2%,.,82%,.,.,.
COc1ccc([C@H]2/C=C\CN(C(=O)[C@H](Cc3ccccc3)NC(=O)OCC3c4ccccc4-c4ccccc43)CC(=O)N2Cc2ccc(F)cc2)cc1,8%,.,-10%,.,.,.
CC(=O)NN1C(=O)c2ccccc2NC1c1ccco1 (centres undefined),21%,.,-17%,17,11,.
COc1ccc(-c2nnc(NC(=O)c3ccc(S(=O)(=O)N(C)CC4CCCO4)cc3)o2)c(OC)c1 (centres undefined),?,1%,-13%,26,-2,-27%
Cc1nc(NC(=O)/C=C/c2ccccc2)sc1C(=O)NCCO,-12%,27%,50%,-4,1,-7%[46.1 µM]
Cc1cccn2c(=O)c3cc(C(=O)NC(C)c4ccccc4)c(=N)n(CCCn4ccnc4)c3nc12 (centres undefined),-16%,?,-2%,-9,1,4.5µM*
CO/N=C/CC(=O)c1ccc(-c2ccccc2)cc1,23%,-17%[46.1 µM],9%,70,18*,-6%[46.1 µM]
Cc1nn(-c2ccccc2)c(Cl)c1/C=N/NC(=O)OC(C)(C)C,-19%,?,-20%,71*,38*,?
SMILES,HCV inh,Lassa entry inh,FMDV antiviral,Shiga inhibitor,CHX counter,MARV entry inh
COc1ccc(C2Nc3ccccc3C(=O)N2O)cc1OC (centres undefined),?,13%,-3%,16,20*,-23%
COc1ccc(NC(=O)c2ccc3c(c2)C(=O)N(CC2CCCO2)C3=O)cc1 (centres undefined),-1%,-15%[46.1 µM],-15%,21,-2,7%[46.1 µM]
COc1ccccc1C(=O)NCC(=O)Nc1ccc2c(c1)CCC2,4%,.,31%,.,.,.
CCOc1nc(-c2ccc(C)cc2)ccc1-c1noc(-c2ccccc2F)n1,.,-7%[46.1 µM],-1%,.,.,?
CN1CCN(Cc2nnc(-c3ccccc3)o2)CC1,18%,.,6%,7,0,.
COc1ccc(CN2C(=O)C(C)N(C(=O)c3c(F)cccc3F)c3ccccc32)cc1 (centres undefined),?,.,35µM*,15,4,.
COc1ccc(-c2cc(C3CCN(Cc4cccc(C(F)(F)F)c4)CC3)[nH]n2)cc1,?,?,?,-10,-6,10µM*
COC(=O)c1ccc(NC(=O)Cc2ccc(C)cc2)cc1,6%,14%,13%,26,9,13%
Nc1nc(-c2ccc(-c3ccccc3)cc2)cs1,10µM*,-27%[46.1 µM],9%,151*,62*,?
O=C(Nc1nnc(C2CC2)s1)C1CCCO1 (centres undefined),0%,22%,33%,28,12,0%
COc1cccc(Nc2nc(C)nc3c2oc2ccccc23)c1,11µM*,25%[46.1 µM],-25%,31,11,?
Nc1nc(CSc2nc3ccccc3s2)nc(N2CCCCC2)n1,?,?,-21%,7,2,-13%
Cc1ccccc1S(=O)(=O)c1cc2ccccc2nc1N,?,0%,2%,-7,-3,1%[46.1 µM]
O=C(CNS(=O)(=O)c1ccccc1)N1CCN(Cc2ccccc2)CC1,17%,5%,5%,37,13,1%
CC(=O)NCCc1ccc(C(=O)COC(=O)c2ccco2)cc1,23%,3%,-12%,.,.,13%
CCc1c(C)nc2cc(-c3cc(OC)cc(OC)c3)nn2c1N1CCCC1,?,-25%,.,-10,-4,3.7µM*
CN(c1ccc(C(=O)Nc2ccc3c(c2)OCCO3)cc1)S(C)(=O)=O,-23%,-28%,.,59*,31*,?
COc1ccc(N2CCN(C(=O)c3cccc(-n4c(C)nc5cccnc54)c3)CC2)cc1,.,5%[46.1 µM],?,.,.,.
Cc1ccc(/C=N/NC(=O)Cn2nccc2C)o1,10%,-4%,9%,-3,-3,-1%
CN(C(=O)Oc1ccc(C(C)(C)C)cc1)c1ccccc1,?,-28%,63%,59*,19*,1%[14.2 µM]
CCN(CC(=O)Nc1c(F)cccc1F)C(=O)c1ccc(S(=O)(=O)NCc2ccco2)cc1,2%,-21%,-14%,.,.,-7%
Cc1cccc(OCCNc2ccc(C(F)(F)F)cc2[N+](=O)[O-])c1,25%,?,56%,-5,9.3*,-1%
O=[N+]([O-])c1ccc(S(=O)(=O)N2CCN(c3ccnc4cc(Cl)ccc34)CC2)cc1,0%,-21%[46.1 µM],?,-3,-1,?
CCn1c2c(c(=O)n3ncc(C(=O)N4CCN(c5ccc(C(C)=O)cc5)CC4)c13)CN(Cc1ccc(OC)cc1)CC2,.,10µM*,20µM*,.,.,.
Clc1ccccc1-c1nc(NCCN2CCOCC2)c2ccccc2n1,.,.,7%,.,.,.
CC(Oc1ccc(Cl)cc1)C(=O)Nc1ccccc1N1CCOCC1 (centres undefined),?,?,-18%,.,.,13µM*
